Source: PubChem BioAssay AID624381 (The Scripps Research Institute Molecular Screening Center, 2012)
The campaign covered roughly 2,300 compounds. About 430 (19%) were called active. A selection follows. Unmarked numbers belong to inactive results.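 Rule for the calls: active = mean activation across triplicates above the hit threshold derived in the original primary screen (cut at about 15% in these data); inactive = the rest.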

biological target: 5-hydroxytryptamine receptor 2A (Mus musculus) (UniProt P35363); experiment: mouse HTR2A agonists, beta-arrestin recruitment, confirmation, cell-based, luminescence, CHO-K1 PathHunter, triplicate (AID 624381); conditions: at 7.6 µM, active compounds read high, DMSO 0%, 30 µM serotonin 100%
Sequence (P35363 whole entry, looked up): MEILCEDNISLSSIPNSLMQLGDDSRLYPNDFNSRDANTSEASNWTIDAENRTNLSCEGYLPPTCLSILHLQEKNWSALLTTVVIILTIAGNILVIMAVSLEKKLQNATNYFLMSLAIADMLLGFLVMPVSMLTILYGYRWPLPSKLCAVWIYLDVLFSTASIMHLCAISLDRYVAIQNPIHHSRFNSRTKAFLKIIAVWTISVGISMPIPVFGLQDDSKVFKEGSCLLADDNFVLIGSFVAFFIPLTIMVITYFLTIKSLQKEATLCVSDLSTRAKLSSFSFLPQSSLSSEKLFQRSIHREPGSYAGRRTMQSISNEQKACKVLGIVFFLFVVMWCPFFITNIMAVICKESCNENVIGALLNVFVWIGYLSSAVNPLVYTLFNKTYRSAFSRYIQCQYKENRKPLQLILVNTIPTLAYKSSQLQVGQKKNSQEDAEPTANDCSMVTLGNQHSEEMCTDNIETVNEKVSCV

| SMILES | activation |
| --- | --- |
| FC(F)(F)COc1nc(N2CCCCC2)nc(N2CCNCC2)n1 | 8.3% |
| CC(=O)N1c2ccc(S(=O)(=O)N3CCC(C(=O)NC4CCCCC4C)CC3)cc2CC1C (stereo unspecified) | -5.72% |
| COc1ccc2c(Cl)c(-c3nnco3)sc2c1 | -2.25% |
| CCOC(=O)c1ccc(NC(=O)Cn2cnc3cc(C)c(C)cc32)cc1 | -2.29% |
| Cc1cccnc1C(NC(=O)C1CCN(Cc2ccc(Cl)c(Cl)c2)CC1)c1ccc(Cl)cc1 (stereo unspecified) | -7.94% |
| COC(=O)c1cc(N2CCNCC2)nc2ccccc12 | 2.65% |
| Cc1ccccc1CSCC(=O)NC(=O)NC(C)(C)C | -3.39% |
| C=C1C(=O)OC2C1CCC(C)=CCCC1(C)OC21 (stereo unspecified) | -6.24% |
| CC(=O)c1ccc(OCC(=O)N(C)C2CCS(=O)(=O)C2)cc1 (stereo unspecified) | -3.74% |
| Cc1ccc(C(=O)N/C(=C/c2cccs2)C(=O)N2CCCCC2)cc1 | -4.44% |
| COc1ccc2[nH]cc(CCN3C(=O)c4ccc(C(=O)O)cc4C3=O)c2c1 | -1.14% |
| O=C(OCC(=O)N1CCOCC1)c1ccc2ccccc2c1 | -4.74% |
| COC(=O)[C@@]1(Cc2ccc(F)cc2)[C@H]2c3cc(C(=O)N(C)C)n(CCc4c[nH]c5ccc(OC)cc45)c3C[C@H]2CN1C(=O)c1ccccc1 | 10.9% |
| CC(Nc1ccccc1)c1cccnc1 (stereo unspecified) | -3.04% |
| O=C(Nc1cccc2cccnc12)c1ccc2sc([C@H]3C[C@H](O)[C@@H](CO)O3)nc2c1 | 4.32% |
| Cc1cccc(CN2CCN(C3CN(Cc4cn(Cc5cc(C)cc(C)c5)nn4)S(=O)(=O)C3)CC2)c1 (stereo unspecified) | 8.35% |
| Cc1ccc2nc(-c3ccncc3)cc(C(=O)Nc3ccncc3)c2c1 | 12.6% |
| COc1ccc(CNC(=O)c2ccc(NS(=O)(=O)c3ccc4[nH]c(=O)[nH]c4c3)cc2)cc1OC | -3.98% |
| C/C(=N\NC(=O)COc1c(C)cccc1C)c1cccs1 | -2.38% |
| Cc1c(C(=O)NCC2CC2)sc(=O)n1Cc1cccc(F)c1 | -3.87% |
| CCOC(=O)c1cc(-c2ccccc2C)n(Cc2cc(C)no2)n1 | 2.4% |
| O=C(NCc1ccco1)c1cccn2c(=O)c3c4c(sc3nc12)CCCC4 | -1.08% |
| O=C(O)c1ccc(S(=O)(=O)N2CCC(Cc3ccccc3)CC2)cc1 | -0.19% |
| Cc1ccc(NC(=O)CCOc2ccccc2)cc1S(=O)(=O)Nc1ccccc1Cl | 3.02% |

| SMILES | activation |
| --- | --- |
| O=C(Cc1ccsc1)N1CCN(S(=O)(=O)c2cc(C(F)(F)F)cc(C(F)(F)F)c2)CC1 | -3.88% |
| COc1ccc(C(C)=O)cc1COC(=O)Cn1cnc2ccccc2c1=O | 2.93% |
| COC(=O)[C@]12CCCCC=C1N(CCC1=CCCCC1)C(=O)[C@H](CC(=O)NCC1CCCCC1)C2 | -5.33% |
| C[C@@H]1ON(C)[C@H]2C[C@H]3c4cc(N5CCN(C)CC5)ccc4CCN3C(=O)[C@@H]12 | 4.65% |
| COc1cccc(NC(=O)CSc2nnc(-c3cccnc3)o2)c1 | -0.15% |
| CSc1ncnc2c1ncn2CCCNCc1cccs1 | -4.72% |
| CO/N=C/CC(=O)c1ccc(OC)cc1 | -1.94% |
| C/C(=N\NC(=S)NC1CCCCC1)c1ccc(C)o1 | 29.7% (active) |
| OCC1(Cc2ccccc2)CCN(Cc2cc3ccccc3o2)CC1 | 81.8% (active) |
| COc1ccc(-c2nc3cc([N+](=O)[O-])ccc3o2)cc1OC | -2.5% |
| Cc1ccc(CN2CCN(c3ncccn3)CC2)c(C)c1 | 118% (active) |
| Cc1cc(C)n(S(=O)(=O)c2cccc([N+](=O)[O-])c2)n1 | -4.03% |
| COc1ccc(C2c3[nH]c4ccccc4c3C[C@H]3C(=O)N(CC(C)C)CC(=O)N23)c(OC)c1 (stereo partly specified) | 0.84% |
| CSc1nsc(SCC(=O)Nc2cc(C(=O)O)ccc2C)n1 | 1.2% |
| O=C(O)C1C2C=CC(O2)C1C(=O)NCCc1cccc(Cl)c1 (stereo unspecified) | 4.65% |
| CC(C)c1cc(C(=O)O)on1 | 13.4% |
| O=C(c1ccncc1)N1CCN(c2ccc3ccccc3n2)CC1 | 17.1% (active) |
| Cc1cccc(CN2CCN(C3CN(Cc4ccccc4)S(=O)(=O)C3)CC2)c1 (stereo unspecified) | 8.09% |
| O=C(CNCc1cccs1)Nc1cc(S(=O)(=O)N2CCCC2)ccc1Cl | 50.6% (active) |
| Cc1cc(C(=O)OCC(=O)N2c3ccccc3NC(=O)C2(C)C)c(C)n1-c1ccccc1 | -2.45% |
| Oc1ccc(CN2CCN(c3ncccn3)CC2)cc1 | 101% (active) |
| O=S(=O)(c1ccc(OCC(O)CN2CCN(c3ccccc3Cl)CC2)cc1)N1CCOCC1 (stereo unspecified) | 41.2% (active) |
| Cc1oc2cc(Br)c(O)c(Br)c2c1C(=O)c1ccccc1 | -2.71% |
| CCn1c(SCC(=O)N2CCCC2=O)nc2ccccc21 | -2.49% |

| SMILES | activation |
| --- | --- |
| COC(=O)Cn1nc(-c2ccccc2)c2cc(Cl)ccc21 | -5.87% |
| O=C(c1ccco1)N1CCN(CCOc2ccccc2)CC1 | 34.5% (active) |
| CCCCNc1c(-c2cccc(Sc3ccc(OC)cc3)c2)nc2ccccn12 | 5.41% |
| COc1ccc(/C(=N\O)c2nccc3cc(OC)c(OC)cc23)cc1OC | -3.02% |
| COc1ccc(N2CC(C(=O)NCCN3C(=O)S/C(=C\c4cccnc4)C3=O)CC2=O)c(OC)c1 (stereo unspecified) | -1.44% |
| CC(C)Oc1ccccc1C(=O)NC(CO)C(=O)O (stereo unspecified) | 0.21% |
| COCCN(Cc1cc2cc3c(cc2nc1Cl)OCO3)C(=O)c1cccc(C)c1 | 3.25% |
| Cc1ccc(NC(=O)CSc2nnc(COc3ccccc3C)o2)cc1 | -4.47% |
| NNc1cccc(C=Cc2ccccc2)cc1=O | 1.74% |
| N#Cc1c(NC(=O)CCCl)sc2c1CCCCC2 | 0.58% |
| Nc1c(N(Cc2ccco2)C(=O)c2cccc(F)c2)c(=O)[nH]c(=O)n1Cc1ccccc1 | -0.68% |
| COc1ccccc1CN1CCN(Cc2cc(OC)c(OC)cc2OC)CC1 | 8.39% |
| CCOC(=O)/C=c1\s/c(=C\c2ccccc2OC)c(=O)n1CC(=O)N1CCOCC1 | -3.42% |
| COc1cccc(OC)c1OCCN1CCN(C(=O)c2ccco2)CC1 | 78.4% (active) |
| CCOC(=O)[C@]12CCCC=C1N(Cc1ccc3c(c1)OCO3)C(=O)[C@H](CC(=O)NCc1cccs1)C2 | -3.55% |
| CCCCn1c(N)c(N(CC(C)C)C(=O)CSc2ccc([N+](=O)[O-])cc2)c(=O)[nH]c1=O | 0.81% |
| N/C(=N\S(=O)(=O)c1cc(C(F)(F)F)cc(C(F)(F)F)c1)c1cccs1 | -1.99% |
| Cc1ccc2c(c1)NCC(C(=O)NC1CCC(C)CC1)O2 (stereo unspecified) | -3.96% |
| O=C1CCc2cc(S(=O)(=O)N3CCC(C(=O)NCc4ccccc4Cl)CC3)ccc2N1 | -6.01% |
| CS(=O)(=O)c1ccc2nc(NC(=O)C3CCCCC3)sc2c1 | -0.86% |
| N#CCSc1nn(-c2ccc(F)cc2)c(=S)s1 | -4.94% |
| COC(=O)CC(=O)N1CCN(c2ccc(Cl)c(Cl)c2)CC1 | 13.8% |
| O=C(Nc1cc(=O)[nH]c2ncnn12)c1ccccc1Cl | -5.17% |
| COc1ccccc1Nc1nnc(SC(C)C(=O)NC2CC2)s1 (stereo unspecified) | -1.26% |

| SMILES | activation |
| --- | --- |
| COC(=O)c1ccc(CSc2nnc(NC(C)C)s2)cc1 | -5.43% |
| Cc1[nH]c2ccccc2c1CCN(Cc1cccs1)C(=S)NC(C)(C)C | 4.41% |
| CCCN(CCc1ccccc1)C1CCc2c(O)cccc2C1 (stereo unspecified) | 164% (active) |
| C=CCn1c(=NC(=O)c2cccs2)sc2cc(NC(C)=O)ccc21 | -1% |
| CCCCC(CC)CNC(=O)CCCCn1c(=O)[nH]c2ccsc2c1=O (stereo unspecified) | -3.5% |
| Cc1ccc(S(=O)(=O)N2CCN(c3ncnc4ccccc34)CC2)cc1 | 9.56% |
| Cn1c2c(c(=O)n(C)c1=O)C(c1ccc(O)cc1)Nc1ccccc1O2 (stereo unspecified) | -3.78% |
| Cc1cc([N+](=O)[O-])ccc1NC1CCCC1 | 13.5% |
| Fc1ccc2[nH]c3c(N4CCSCC4)ncnc3c2c1 | 3.26% |
| CCOCCCNC(=O)Cc1cc(=O)[nH]c(=O)[nH]1 | -1.89% |
| O=C(Cc1ccccc1)n1nc(-c2ccccc2)nc1NCc1ccco1 | 4.58% |
| O=C(NCCCN1CCN(c2ccccc2F)CC1)C1CCC(=O)N1C1CCCCC1 (stereo unspecified) | 41.4% (active) |
| CC1(Cc2cccc(C#N)c2)C(=O)Nc2ccc(-c3cccc(C(F)(F)F)c3)cc21 (stereo unspecified) | -0.38% |
| CCOc1ccc(/C(O)=C2\C(=O)C(=O)N(c3ccc(OC)cc3)C2c2ccccc2[N+](=O)[O-])cc1 (stereo unspecified) | 1.71% |
| CCn1cc(C(=O)OCC(=O)Nc2cccc(C)c2)c(=O)c2ccc(C)nc21 | -1.9% |
| COc1ccc(NS(=O)(=O)c2cc(C(=O)Nc3ccccc3C(=O)O)ccc2C)cc1 | 5.94% |
| Nc1cc(C(=O)N2CCN(c3ccccc3Cl)CC2)ccc1N1CC2CC(C1)c1cccc(=O)n1C2 (stereo unspecified) | -1.89% |
| O=C(COC(=O)c1cc(S(=O)(=O)N2CCOCC2)ccc1F)NC1CC1 | -1.03% |
| O=C1CC(c2cccc(Cl)c2)CC(O)=C1C=Nc1ccccc1 (stereo unspecified) | -4.5% |
| CN(C)[C@@H]1C(=O)C(C(N)=O)=C(O)[C@@]2(O)C(=O)C3=C(O)c4c(O)ccc(Cl)c4[C@@H](O)[C@H]3C[C@@H]12 | 40.1% (active) |
| CCCC(=O)N=c1sc2cccc(F)c2n1C | -2.76% |
| COc1ccc(/C=N/Nc2ccccc2C(=O)O)cc1 | 4.6% |
| O=C(Nc1ccc2c(c1)[C@@H]1C[C@@H](CC(=O)N3CCCCC3)O[C@@H](CO)[C@@H]1O2)NC1CCCCC1 | -4.45% |
| CNCC(O)c1ccc(O)c(O)c1 (stereo unspecified) | 136% (active) |
